# Experimental data taken from PubChem BioAssay AID1159580 (chemical genetic matrix, 2015).
# Hit rate of the full screen: of about 5,500 compounds, about 2,000 (36%) were called active. Roughly 18% stayed inconclusive and do not appear here. This is one part of the list. Unmarked numbers belong to inactive results. No stated cut-off is given here; in the data, active means normalized growth mostly below about 0.91 (no sharp cut-off); inconclusive means no clear call, values can overlap the other calls; inactive means mostly above about 0.92.
# Assay: chemical genetic growth profiling, strain panel (AID 1159580);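 further: tested at 20 µM; growth read once vehicle control cultures reached saturation at 30 °C; 1 = growth at the plate median or of vehicle wells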
# Details: S. cerevisiae deletion strains, growth OD
compound,measurement,setting,value
CC(C)(C)C(=O)C(Oc1ccc(Cl)cc1)n1cncn1 (stereo not given),normalized growth,"locus YAL021C, strain ccr4, stronger effect = lower value",0.639 (active)
same,normalized growth,"locus YAL026C, strain drs2, stronger effect = lower value",0.081 (active)
same,normalized growth,"locus YAL030W, strain snc1, stronger effect = lower value",0.133 (active)
same,normalized growth,"locus YBL061C, strain skt5, stronger effect = lower value",0.136 (active)
same,normalized growth,"locus YBR009C, strain hhf1, stronger effect = lower value",0.133 (active)
same,normalized growth,"locus YBR023C, strain chs3, stronger effect = lower value",0.131 (active)
same,normalized growth,"locus YBR171W, strain sec66, stronger effect = lower value",0.591 (active)
same,normalized growth,"locus YBR231C, strain swc5, stronger effect = lower value",0.119 (active)
same,normalized growth,"locus YBR279W, strain paf1, stronger effect = lower value",0.198 (active)
same,normalized growth,"locus YCL011C, strain gbp2, stronger effect = lower value",0.124 (active)
same,normalized growth,"locus YCL016C, strain dcc1, stronger effect = lower value",0.129 (active)
same,normalized growth,"locus YCL061C, strain MRC1, stronger effect = lower value",0.203 (active)
same,normalized growth,"locus YCL069W, strain vba3, stronger effect = lower value",0.106 (active)
same,normalized growth,"locus YCR088W, strain abp1, stronger effect = lower value",0.25 (active)
same,normalized growth,"locus YDL005C, strain med2, stronger effect = lower value",0.565 (active)
same,normalized growth,"locus YDL040C, strain nat1, stronger effect = lower value",0.272 (active)
same,normalized growth,"locus YDR001C, strain nth1, stronger effect = lower value",0.221 (active)
same,normalized growth,"locus YDR069C, strain doa4, stronger effect = lower value",0.655 (active)
same,normalized growth,"locus YDR137W, strain rgp1, stronger effect = lower value",0.779 (active)
same,normalized growth,"locus YDR159W, strain sac3, stronger effect = lower value",0.171 (active)
same,normalized growth,"locus YDR195W, strain ref2",0.573 (active)
same,normalized growth,"locus YDR297W, strain sur2, stronger effect = lower value",0.19 (active)
same,normalized growth,"locus YDR334W, strain swr1, stronger effect = lower value",0.141 (active)
same,normalized growth,"locus YDR335W, strain msn5, stronger effect = lower value",0.223 (active)
same,normalized growth,"locus YDR392W, strain spt3, stronger effect = lower value",0.104 (active)
same,normalized growth,"locus YEL003W, strain gim4, stronger effect = lower value",0.154 (active)
same,normalized growth,"locus YEL037C, strain rad23, stronger effect = lower value",0.268 (active)
same,normalized growth,"locus YEL061C, strain CIN8 (second series), stronger effect = lower value",0.139 (active)
same,normalized growth,"locus YER015W, strain faa2, stronger effect = lower value",0.201 (active)
same,normalized growth,"locus YER016W, strain bim1, stronger effect = lower value",0.187 (active)
same,normalized growth,"locus YER111C, strain swi4, stronger effect = lower value",0.758 (active)
same,normalized growth,"locus YER155C, strain BEM2 (second series), stronger effect = lower value",0.746 (active)
same,normalized growth,"locus YFR010W, strain ubp6, stronger effect = lower value",0.558 (active)
same,normalized growth,"locus YGL167C, strain pmr1, stronger effect = lower value",0.923
same,normalized growth,"locus YGL173C, strain kem1, stronger effect = lower value",0.701 (active)
same,normalized growth,"locus YGL227W, strain vid30, stronger effect = lower value",0.158 (active)
same,normalized growth,"locus YGL240W, strain doc1, stronger effect = lower value",0.714 (active)
same,normalized growth,"locus YGL253W, strain hxk2, stronger effect = lower value",0.0776 (active)
same,normalized growth,"locus YHR013C, strain ard1, stronger effect = lower value",0.162 (active)
same,normalized growth,"locus YHR027C, strain rpn1, stronger effect = lower value",0.337 (active)
same,normalized growth,"locus YHR030C, strain SLT2, stronger effect = lower value",0.113 (active)
same,normalized growth,"locus YHR079C, strain IRE1, stronger effect = lower value",0.264 (active)
same,normalized growth,"locus YHR142W, strain chs7, stronger effect = lower value",0.107 (active)
same,normalized growth,"locus YJL092W, strain hpr5, stronger effect = lower value",0.177 (active)
same,normalized growth,"locus YJL095W, strain BCK1 (second series), stronger effect = lower value",0.0779 (active)
same,normalized growth,"locus YJL095W, strain BCK1, stronger effect = lower value",0.129 (active)
same,normalized growth,"locus YJL115W, strain asf1, stronger effect = lower value",0.396 (active)
same,normalized growth,"locus YJL129C, strain trk1, stronger effect = lower value",0.183 (active)
same,normalized growth,"locus YJL154C, strain vps35, stronger effect = lower value",0.409 (active)
same,normalized growth,"locus YJL164C, strain tpk1, stronger effect = lower value",0.11 (active)
same,normalized growth,"locus YJL166W, strain qcr8, stronger effect = lower value",0.109 (active)
same,normalized growth,"locus YJL187C, strain SWE1, stronger effect = lower value",0.135 (active)
same,normalized growth,"locus YJR066W, strain TOR1, stronger effect = lower value",0.14 (active)
same,normalized growth,"locus YKL160W, strain elf1, stronger effect = lower value",0.112 (active)
same,normalized growth,"locus YKR026C, strain gcn3, stronger effect = lower value",0.47 (active)
same,normalized growth,"locus YKR091W, strain srl3, stronger effect = lower value",0.247 (active)
same,normalized growth,"locus YLL001W, strain dnm1, stronger effect = lower value",0.168 (active)
same,normalized growth,"locus YLL026W, stronger effect = lower value",0.0984 (active)
same,normalized growth,"locus YLL041C, strain sdh2, stronger effect = lower value",0.159 (active)
same,normalized growth,"locus YLR027C, strain aat2, stronger effect = lower value",0.115 (active)
same,normalized growth,"locus YLR113W, strain HOG1, stronger effect = lower value",0.308 (active)
same,normalized growth,"locus YLR221C, strain rsa3, stronger effect = lower value",0.118 (active)
same,normalized growth,"locus YLR258W, strain gsy2, stronger effect = lower value",0.133 (active)
same,normalized growth,"locus YLR262C, strain YPT6 (second series), stronger effect = lower value",0.66 (active)
same,normalized growth,"locus YLR320W, strain mms22, stronger effect = lower value",0.125 (active)
same,normalized growth,"locus YLR342W, strain FKS1, stronger effect = lower value",0.155 (active)
same,normalized growth,"locus YLR357W, strain rsc2, stronger effect = lower value",0.513 (active)
same,normalized growth,"locus YLR370C, strain arc18, stronger effect = lower value",0.184 (active)
same,normalized growth,"locus YLR384C, strain iki3, stronger effect = lower value",0.672 (active)
same,normalized growth,"locus YML120C, strain ndi1, stronger effect = lower value",0.153 (active)
same,normalized growth,"locus YMR058W, strain fet3, stronger effect = lower value",0.184 (active)
same,normalized growth,"locus YMR125W, strain sto1, stronger effect = lower value",0.147 (active)
same,normalized growth,"locus YMR129W, stronger effect = lower value",0.161 (active)
same,normalized growth,"locus YMR205C, strain PFK2, stronger effect = lower value",0.172 (active)
same,normalized growth,"locus YMR231W, strain pep5, stronger effect = lower value",0.805 (active)
same,normalized growth,"locus YNL071W, strain lat1, stronger effect = lower value",0.0893 (active)
same,normalized growth,"locus YNL183C, strain NPR1, stronger effect = lower value",0.178 (active)
same,normalized growth,"locus YNL209W, strain ssb2, stronger effect = lower value",0.394 (active)
same,normalized growth,"locus YNL248C, strain rpa49, stronger effect = lower value",0.142 (active)
same,normalized growth,"locus YNL322C, strain KRE1 (second series), stronger effect = lower value",0.228 (active)
same,normalized growth,"locus YNR049C, strain mso1, stronger effect = lower value",0.159 (active)
same,normalized growth,"locus YOR001W, strain rrp6, stronger effect = lower value",0.181 (active)
same,normalized growth,"locus YOR070C, strain gyp1, stronger effect = lower value",0.0975 (active)
same,normalized growth,"locus YOR080W, strain dia2, stronger effect = lower value",0.259 (active)
same,normalized growth,"locus YOR083W, strain WHI5, stronger effect = lower value",0.257 (active)
same,normalized growth,"locus YOR106W, strain vam3, stronger effect = lower value",0.211 (active)
same,normalized growth,"locus YOR231W, strain MKK1, stronger effect = lower value",0.273 (active)
same,normalized growth,"locus YOR265W, strain rbl2, stronger effect = lower value",0.164 (active)
same,normalized growth,"locus YOR270C, strain vph1, stronger effect = lower value",0.123 (active)
same,normalized growth,"locus YOR290C, strain snf2, stronger effect = lower value",0.153 (active)
same,normalized growth,"locus YPL051W, strain arl3, stronger effect = lower value",0.357 (active)
same,normalized growth,"locus YPL078C, strain atp4, stronger effect = lower value",0.203 (active)
same,normalized growth,"locus YPL106C, strain sse1, stronger effect = lower value",0.156 (active)
same,normalized growth,"locus YPL240C, strain hsp82, stronger effect = lower value",0.166 (active)
same,normalized growth,"locus YPL256C, strain CLN2, stronger effect = lower value",0.357 (active)
